Source: PubChem BioAssay
A number with no mark means an inactive call. For some of these results: Entries with a potency or affinity are not part of this list. Activity calls are given as the source filed them. Unless noted, how the calls were made is not given here.

Legend:
[1] = antimalarial activity against Dd2 strain (AID 2302;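 active means growth inhibition above 50% at the single 2 µM test dose, taken to imply half-maximal potency below 2 µM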;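 further: 0% = DMSO untreated growth and 100% = chloroquine plus artemisinin killed control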); settings: P. falciparum Dd2 in RBCs, LDH growth readout, 72 h; at 2 µM; stronger effect = higher value
[2] = human hepatoma cell viability loss – ATP luminescence, cytotoxicity control for P. falciparum antimalarial project, primary screen (AID 2303;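 active means inhibition above 50%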;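 further: 0% = DMSO wells and 100% = digitonin-killed cells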); settings: HepG2 viability, 24-48 h, at 10 µM, stronger effect = higher value
[3] = biological target: L-lactate dehydrogenase (Plasmodium falciparum (isolate CDC / Honduras)) (UniProt Q27743); assay: PfLDH activity inhibition – cell lysate, 3D7 strain, counter-screen for P. falciparum growth inhibition project (AID 2304);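 further: 0% = vehicle and 100% = reference inhibitor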; settings: P. falciparum 3D7 crude extract, LDH APAD/NBT absorbance; at 2 µM; stronger effect = higher value
[4] = inhibition of 3D7 malaria parasite growth – strain 3D7 (AID 2306);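 further: 0% = DMSO wells and 100% = chloroquine plus artemisinin control wells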; settings: P. falciparum 3D7 erythrocytic growth, LDH absorbance, 72 h; at 2 µM; stronger effect = higher value
[5] = biological target: Calcium-dependent protein kinase 1 (Plasmodium falciparum (isolate 3D7)) (UniProt P62344); assay: PfCDPK1 kinase inhibitors, biochemical, TCAMS library (AID 1159585; cut-off not given, nearly all actives have IC50 up to about 0.98 µM;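 further: inhibitors leave more ATP so luminescence rises with inhibition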); settings: recombinant PfCDPK1, Kinase-Glo ATP depletion luminescence
[6] = biological target: Plasmodium falciparum protein kinase 6 (PK6, PF3D7_1337100) (UniProt Q8IDW1); assay: PfPK6 kinase inhibitors, biochemical, TCAMS library (AID 1159586); settings: recombinant PfPK6, Kinase-Glo ATP depletion luminescence
[7] = biological target: Protein kinase 7 (PK7), Plasmodium falciparum 3D7 (PF3D7_0213400) (UniProt Q7YTF7); assay: inhibition of Plasmodium PK7 catalytic activity – biochemical, TCAMS antimalarial set, Kinase-Glo luminescence (AID 1159587); settings: recombinant PfPK7, Kinase-Glo ATP depletion luminescence
[8] = biological target: Calcium-dependent protein kinase 4 (Plasmodium falciparum (isolate 3D7)) (UniProt Q8IBS5); assay: PfCDPK4 kinase inhibitors, biochemical, TCAMS library (AID 1159588; cut-off not given, nearly all actives have IC50 up to about 0.91 µM); settings: recombinant PfCDPK4, Kinase-Glo ATP depletion luminescence
Chain of Calcium-dependent protein kinase 4 (Plasmodium falciparum (isolate 3D7)) (Q8IBS5 whole entry, looked up): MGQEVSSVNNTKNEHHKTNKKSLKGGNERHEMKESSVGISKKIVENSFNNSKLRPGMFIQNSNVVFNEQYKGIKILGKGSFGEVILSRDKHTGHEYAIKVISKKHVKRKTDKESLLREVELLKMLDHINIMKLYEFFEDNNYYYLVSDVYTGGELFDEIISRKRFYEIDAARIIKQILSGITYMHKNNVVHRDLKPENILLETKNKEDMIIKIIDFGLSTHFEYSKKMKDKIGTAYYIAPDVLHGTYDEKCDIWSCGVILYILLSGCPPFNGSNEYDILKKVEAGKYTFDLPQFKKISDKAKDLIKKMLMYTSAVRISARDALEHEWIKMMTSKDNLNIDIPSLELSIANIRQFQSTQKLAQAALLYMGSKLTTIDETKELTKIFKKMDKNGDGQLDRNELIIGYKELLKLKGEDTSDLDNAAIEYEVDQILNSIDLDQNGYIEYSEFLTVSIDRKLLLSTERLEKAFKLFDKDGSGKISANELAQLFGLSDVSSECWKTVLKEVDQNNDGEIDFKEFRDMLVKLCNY

Chain of Plasmodium falciparum protein kinase 6 (PK6, PF3D7_1337100) (Q8IDW1 1-305): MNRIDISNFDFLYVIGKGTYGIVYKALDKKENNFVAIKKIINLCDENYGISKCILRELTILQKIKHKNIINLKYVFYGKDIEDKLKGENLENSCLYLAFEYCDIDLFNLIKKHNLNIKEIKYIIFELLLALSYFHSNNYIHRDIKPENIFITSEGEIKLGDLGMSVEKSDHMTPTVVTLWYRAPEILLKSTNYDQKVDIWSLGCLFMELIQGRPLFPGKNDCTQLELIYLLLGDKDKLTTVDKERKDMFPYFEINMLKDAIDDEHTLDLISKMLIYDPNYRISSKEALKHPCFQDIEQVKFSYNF
Chain of Calcium-dependent protein kinase 1 (Plasmodium falciparum (isolate 3D7)) (P62344 whole entry, looked up): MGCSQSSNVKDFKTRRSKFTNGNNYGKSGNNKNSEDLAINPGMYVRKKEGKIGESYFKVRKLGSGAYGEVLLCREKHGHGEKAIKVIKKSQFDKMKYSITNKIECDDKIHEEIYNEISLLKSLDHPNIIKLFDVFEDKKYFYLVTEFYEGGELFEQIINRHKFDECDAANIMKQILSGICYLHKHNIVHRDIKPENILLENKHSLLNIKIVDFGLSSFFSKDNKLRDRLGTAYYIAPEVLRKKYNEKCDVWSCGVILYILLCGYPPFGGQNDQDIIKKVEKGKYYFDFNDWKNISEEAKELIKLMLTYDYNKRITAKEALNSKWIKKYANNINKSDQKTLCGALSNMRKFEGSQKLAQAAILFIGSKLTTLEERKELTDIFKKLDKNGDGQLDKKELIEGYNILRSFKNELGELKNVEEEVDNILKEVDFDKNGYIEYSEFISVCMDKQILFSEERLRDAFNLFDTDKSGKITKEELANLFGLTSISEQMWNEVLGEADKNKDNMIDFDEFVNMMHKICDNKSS
Chain of Protein kinase 7 (PK7), Plasmodium falciparum 3D7 (PF3D7_0213400) (Q7YTF7 1-343): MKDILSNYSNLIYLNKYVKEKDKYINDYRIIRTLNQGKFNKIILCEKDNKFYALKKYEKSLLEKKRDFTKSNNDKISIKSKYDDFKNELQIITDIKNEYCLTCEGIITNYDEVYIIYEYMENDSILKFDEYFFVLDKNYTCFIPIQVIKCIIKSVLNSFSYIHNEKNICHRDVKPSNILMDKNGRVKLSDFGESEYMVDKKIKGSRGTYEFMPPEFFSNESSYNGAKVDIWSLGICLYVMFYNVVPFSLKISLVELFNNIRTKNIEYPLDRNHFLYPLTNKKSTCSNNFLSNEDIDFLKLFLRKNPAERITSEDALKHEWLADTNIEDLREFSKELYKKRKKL
Chain of L-lactate dehydrogenase (Plasmodium falciparum (isolate CDC / Honduras)) (Q27743 whole entry, looked up): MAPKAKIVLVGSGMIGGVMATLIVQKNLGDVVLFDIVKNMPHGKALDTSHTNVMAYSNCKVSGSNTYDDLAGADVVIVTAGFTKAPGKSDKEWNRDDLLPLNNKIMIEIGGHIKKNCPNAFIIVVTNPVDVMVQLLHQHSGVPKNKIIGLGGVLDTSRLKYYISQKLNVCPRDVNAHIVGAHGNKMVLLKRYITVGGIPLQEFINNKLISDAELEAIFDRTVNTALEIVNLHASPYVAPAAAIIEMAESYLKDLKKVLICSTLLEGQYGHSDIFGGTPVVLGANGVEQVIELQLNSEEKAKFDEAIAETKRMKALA

Structure (SMILES)	growth inhibition [1]	inhibition [2]	inhibition [3]	growth inhibition [4]	outcome [5]	outcome [6]	outcome [7]	outcome [8]
CCCCCCCc1c(C)[nH]c2c(OC)cccc2c1=O	85% (active)	-5%	5%	89% (active)	inactive	inactive	inactive	inactive
CC(C)CCn1c(Sc2ccc(C#N)c([N+](=O)[O-])c2)nnc1-c1cccc(Cl)c1	82% (active)	33%	0%	96% (active)	inactive	inactive	inactive	inactive
COc1ccc2ncc(F)c(CCN3[C@@H]4CC[C@H]3CC(NCc3cc5c(cn3)OCS5)C4)c2n1 (stereo partly drawn)	48%	15%	-2%	95% (active)	inactive	inactive	inactive	inactive
CCCOC(=O)c1ccc(OCCCON2C(N)=NC(N)=NC2(C)C)cc1	97% (active)	61% (active)	6%	95% (active)	inactive	inactive	inactive	inactive
Cc1cc(Nc2cccc(C(F)(F)F)c2)nc(Nc2cccc(C(F)(F)F)c2)n1	73% (active)	-1%	-3%	100% (active)	inactive	inactive	inactive	inactive
Cc1ccc2c(OCCN3CCC(Cc4cc5c(cc4F)OCC(=O)N5)CC3)cc(F)cc2n1	71% (active)	27%	3%	100% (active)	inactive	inactive	inactive	inactive
Cc1onc(-c2ccc(Cl)cc2)c1-c1ccnn1S(=O)(=O)c1ccc(Cl)cc1	99% (active)	-3%	3%	101% (active)	inactive	inactive	inactive	inactive
CN(CCC(CCN1CCC(c2c[nH]c3ccccc23)CC1)c1ccccc1)C(=O)Nc1ccc(Cl)c(Cl)c1 (stereo not drawn)	21%	50% (active)	3%	91% (active)	inactive	inactive	inactive	inactive
Nc1ccc2[nH]cc(C3CCN(CC4CCN(C(=O)/C=C/c5ccc(Cl)c(Cl)c5)CC4)CC3)c2n1	97% (active)	53% (active)	-2%	99% (active)	inactive	inactive	inactive	inactive
CCc1cn2c3c(cc(C(=O)N[C@@H](Cc4ccccc4)[C@H](O)CNC4CCC4)cc13)N(C)S(=O)(=O)CC2	98% (active)	-4%	-3%	98% (active)	inactive	inactive	inactive	inactive
O=C(Nc1ccccc1)N(Cc1cccc(-c2ccc(CNCCc3ccccc3)cc2)c1)C1CCN(Cc2ccccc2)CC1	95% (active)	100% (active)	3%	101% (active)	inactive	inactive	inactive	inactive
O=C(Nc1ccc2c(c1)CCN2C1CCN(Cc2csc3ccccc23)C1)c1ccco1 (stereo not drawn)	95% (active)	-5%	-2%	95% (active)	inactive	inactive	inactive	inactive
CC(C)N1CCN(C(CN2CCN(CCCOc3cccc(-c4ccccc4)c3)CC2)c2ccc(F)cc2)CC1 (stereo not drawn)	99% (active)	100% (active)	-2%	100% (active)	inactive	inactive	inactive	inactive
COc1ccc(CNCc2ccc(-c3ccc(-c4nc5c(C)cccc5[nH]4)s3)cc2)cc1	89% (active)	54% (active)	3%	100% (active)	inactive	inactive	inactive	inactive
CCOc1c(OC)ccc2c1CCN(CCN1CCC(CNC(=O)c3ccc(-c4ccc(C(F)(F)F)cc4)cc3)CC1)C2	21%	54% (active)	2%	102% (active)	inactive	inactive	inactive	inactive
Cc1cc(C2CCN(CCCCNC(=O)c3ccc(-c4ccc(C#N)cc4)cc3)CC2)c(C)cc1O	96% (active)	27%	3%	96% (active)	inactive	inactive	inactive	inactive
Cc1ccccc1C1CCN(C2CCC(NC(=O)/C=C/c3cc(F)ccc3F)CC2)CC1 (stereo not drawn)	36%	47%	-2%	85% (active)	inactive	inactive	inactive	inactive
Cc1ccc(Nc2nc(C)cc(N3CCN(c4ccccc4)CC3)n2)cc1	72% (active)	4%	3%	93% (active)	inactive	inactive	inactive	inactive
COC(=O)c1ccc2[nH]cc(C3CCN(CCC4CCN(C(=O)/C=C/c5ccc(Cl)c(Cl)c5)CC4)CC3)c2c1	59% (active)	24%	1%	97% (active)	inactive	inactive	inactive	inactive
N#CC(c1ccc(Cl)cc1)c1ccc2c(C(F)(F)F)cc(C(F)(F)F)nc2n1 (stereo not drawn)	54% (active)	68% (active)	1%	97% (active)	inactive	inactive	inactive	inactive
Cc1ccc(C(NC(=O)C2CCCCC2)c2ccc3cccnc3c2O)cc1 (stereo not drawn)	59% (active)	69% (active)	2%	91% (active)	inactive	inactive	inactive	inactive

Structure (SMILES)	growth inhibition [1]	inhibition [2]	inhibition [3]	growth inhibition [4]	outcome [5]	outcome [6]	outcome [7]	outcome [8]
CC(C)c1cc(Oc2c(I)cc(CCCc3ncc[nH]3)cc2I)ccc1O	1%	28%	0%	88% (active)	inactive	inactive	inactive	inactive
CCN(CC)CCCC(C)Nc1c2cc(OC)ccc2nc2cc(Cl)c([N+](=O)[O-])cc12 (stereo not drawn)	89% (active)	12%	2%	100% (active)	inactive	inactive	inactive	inactive
COc1ccc(-c2ccc(CNC3Cc4ccccc4C3)cc2)cc1S(=O)(=O)NCCN1CCCC1	99% (active)	30%	3%	100% (active)	inactive	inactive	inactive	inactive
O=C(Nc1ccc(Cl)cn1)c1sc2ccccc2c1O	18%	2%	-3%	99% (active)	inactive	inactive	inactive	inactive
CN(C)c1ccc(-c2csc(C(=O)NCC3CCN(CCC(C)(C)C)C3)c2)cc1 (stereo not drawn)	16%	29%	4%	87% (active)	inactive	inactive	inactive	inactive
CS(=O)(=O)Cc1ccc(Nc2nccc(NC3CCN(c4nccc(C(F)(F)F)n4)CC3)n2)cc1	23%	34%	-3%	88% (active)	inactive	inactive	inactive	inactive
Cc1cccc2[nH]c(-c3ccc(-c4cccc(C(=O)NCCN5CCCC5)c4)s3)nc12	2%	22%	4%	94% (active)	inactive	inactive	inactive	inactive
Cc1ccc(O)c(-c2cc(C(=O)Nc3ccc(S(=O)(=O)N4CCCC(C)C4)cc3)[nH]n2)c1 (stereo not drawn)	97% (active)	27%	-2%	96% (active)	inactive	inactive	inactive	inactive
CSc1ccc(NC(=O)Nc2cc(C)nc3ccccc23)cc1	23%	7%	1%	100% (active)	inactive	inactive	inactive	inactive
COc1ccc2nc(-c3cc(-c4ccc(NC(=O)CN5CCOCC5)cc4)cnc3N)[nH]c2c1	72% (active)	52% (active)	-4%	100% (active)	inactive	inactive	inactive	inactive
CNCCCNCc1ccc(-c2ccc(F)c(Cl)c2)o1	12%	22%	0%	100% (active)	inactive	inactive	inactive	inactive
Brc1ccc(Nc2ccnc3cc(-c4nccs4)ccc23)cc1Oc1ccnc2cc(-c3nccs3)ccc12	83% (active)	15%	-4%	91% (active)	inactive	inactive	inactive	inactive
O=C(Nc1ccc(OC(F)(F)F)cc1)NC1CCN(c2ccnc3ccccc23)C1 (stereo not drawn)	89% (active)	25%	1%	101% (active)	inactive	inactive	inactive	inactive
O=C(Nc1cccc(OCc2ccccc2)c1)c1ccc(CN2CCC(Cc3ccccc3)CC2)cc1	27%	41%	3%	100% (active)	inactive	inactive	inactive	inactive
COc1cccc2cc(C(=O)N[C@@H](CC(C)C)C(=O)Nc3cc(F)ccc3Br)oc12	45%	7%	-1%	87% (active)	inactive	inactive	inactive	inactive
Cc1cccc2[nH]c(-c3ccc(-c4cccc(CNCC5CCCO5)c4)cc3)nc12 (stereo not drawn)	50% (active)	18%	-5%	101% (active)	inactive	inactive	inactive	inactive
CCC1(C)N=C(N)N=C(N)N1c1ccc(Cl)cc1 (stereo not drawn)	-1%	7%	-3%	95% (active)	inactive	inactive	inactive	inactive
CC(Oc1cccc(Cl)c1)C(=O)N1CCc2ccccc21 (stereo not drawn)	77% (active)	4%	-1%	94% (active)	inactive	inactive	inactive	inactive
FC(F)(F)c1cccnc1N1CCC(Nc2nc3ccc(Cl)cc3[nH]2)CC1	39%	32%	-2%	93% (active)	inactive	inactive	inactive	inactive
O=C(Nc1ccc(C(=O)N(Cc2ccc3c(c2)OCO3)C2CCCC2)cc1)c1cccs1	95% (active)	14%	4%	97% (active)	inactive	inactive	inactive	inactive
